# Shown are actives, neighbours in structure and some others; about 13% of the full set was active somewhere.
# HCV inhibitor: qHTS Assay for Inhibitors of Hepatitis C Virus (HCV) | Huh7.5.1 HCVcc-Cre infection, luciferase reporter, 44 h | Potency, µM (doses to about 41.8 µM), inactives show at the top dose activity change, negative = inhibition, actives largely listed as inhibitors | hit rate 3.4% among 340,000 | AID 651820, 2012; further: potency means the concentration at half of the fitted maximal effect
#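 Cells seeded at 1,000/well and cultured 4 h, then compounds added followed by HCVcc-Cre virus (~0.5 moi). After 44 h further culture, luciferase substrate was added, plates held 15 min at room temperature, and luminescence read for 15 sec.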
# Pf growth 96h: Primary qHTS for delayed death inhibitors of the malarial parasite plastid, 96 hour incubation; Potency, µM (titrated, usually from 28.7 µM), inactives show at the top dose activity change, negative = inhibition, hits mostly inhibitors; P. falciparum luciferase reporter growth, 96 h; hit rate 6.9% among 320,000; further: potency means the concentration at half of the fitted maximal effect
#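 P. falciparum expressing integrated firefly luciferase, in erythrocytes at 2% hematocrit, 0.05% parasitemia, incubated with compounds 96 h at 37 C, 5% CO2. Growth inhibition read as loss of luminescence; two-generation exposure targets delayed-death apicoplast inhibitors.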
# Pf growth 48h: Primary qHTS for delayed death inhibitors of the malarial parasite plastid, 48 hour incubation; P. falciparum luciferase growth in erythrocytes, 48 h; Potency, µM (top dose mostly 28.7 µM), inactives show top-dose activity change, negative = inhibition, usual class: inhibitors; hit rate 5.9% among 310,000; further: potency means the concentration at half of the fitted maximal effect
#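 Compounds are pin-transferred into medium, infected erythrocytes (2% hematocrit, 0.1% parasitemia final) are added, and plates sit one parasite generation at 37 C in 5% CO2. Detection reagent is then added and luminescence measured.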
# HCMV antiviral: qHTS Assay for inhibitors of the human cytomegalovirus (HCMV). hit rate 4.5% among 410,000. HFF cells, HCMV-luciferase reporter, 72 h; active compounds read low. AID 1259415, 2018. activity change, negative = inhibition, % at 57.5 µM; in the data active means activity change below about -60%; inconclusive means no clear call, values can overlap the other calls; inactive means above about -39%
#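 Screen run at 2 compound doses on HFFs infected with reporter HCMV, MOI 1 PFU/cell. Luciferase activity from cell lysates at 72 h post infection gave inhibition relative to buffer-only and Salinomycin wells.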
# The depositor's hits bear a star; ? = inconclusive; / = no result shown; ! = repeats disagree; [ ] = remark or other dose. Unless noted, the call rests on the fitted dose curve; in most records, active means well fitted inhibition curve with a large enough effect; inconclusive means small, poorly fitted or top-dose-only effect, or another doubt; inactive means no such curve, though single readings can be large or run the other way. On the % scale 0 is the no-effect control and ±100 the full control effect.
SMILES,HCV inhibitor,Pf growth 96h,Pf growth 48h,HCMV antiviral
CN(C)c1ccnc2sc(C(=O)c3ccc(Br)cc3)c(N)c12,4.8%,5.5%,25.8%,-22.2
O=C(Cn1nnc(-c2ccc(CN3CCOCC3)cc2)n1)N1CCCc2ccccc21,-17.5%,2.62µM*,?,22.6
CCOC(=O)c1cc(-c2ccccc2)nc2nc(N(CC)CC)sc12,14.1µM*,11.7µM*,9.28µM*,-90.5*
O=C(CCNC(=O)c1ccc(Cl)cc1)NCC(c1ccco1)N1CCCCC1 (configuration not stated),6.6%,4.65µM*,?,-22.6
Cn1c(=O)cc(OCC(=O)NCCCN2CCN(c3cccc(Cl)c3)CC2)c2ccccc21,?,11.7µM*,?,17.5
COc1ccc2occ(C(=O)c3coc4ccc(O)c(CN(C)C)c34)c2c1,?,/,8.28µM*,?
FC(F)(F)c1ccc(Nc2cc3c(cn2)ncn3Cc2ccco2)cc1,/,/,/,-15.2
CCN1CCN(c2ncc3c(n2)CCN(CC(C)C)C3)CC1,/,/,/,-7.8
COc1ccc(CC(=O)Nc2ccccc2NC(=O)Cc2ccc(OC)cc2)cc1,-11.6%,19.7%,6.57µM*,29.5
Cc1[nH]c2ccccc2c1/C=N/Nc1nc(Nc2ccccc2)nc(N2CCOCC2)n1,?,?,?,-99.4*
O=C(Nc1ccccc1N1CCCCC1)c1cccc([N+](=O)[O-])c1,?,?,-9.3%,-29.8
CCC(=O)N1c2ccccc2CC1C(=O)NCc1ccccc1Cl (configuration not stated),/,/,/,-0.1
CCCC(C)NC(=O)Cn1c(=O)c2c(ncn2CCC(C)C)n(Cc2ccccc2)c1=O (configuration not stated),4.3%,?,?,-11.0
NC(=O)COC(=O)c1cc(S(=O)(=O)N2CCOCC2)ccc1N1CCCCC1,17.8%,?,5.6%,25.5
CN(C(=O)COC(=O)c1c2c(nc3ccccc13)CCCC2)c1c(N)n(Cc2ccccc2)c(=O)[nH]c1=O,?,8.28µM*,13.1µM*,-9.3
COC(=O)N/N=C/c1cc(C)n(-c2cccc3ccccc23)c1C,-11.0%,14.7µM*,7.38µM*,-26.7
CSc1ccccc1OCc1cc(C(=O)N2CCc3[nH]cnc3C2c2ccccn2)no1 (configuration not stated),-17.3%,-16.9%,?,-60.2*
CCOC(=O)c1sc(NC(=O)CNCc2cccnc2)c(C(=O)OCC)c1C,-16.8%,?,?,-62.0*
CCCn1c2ccccc2c2cnn(CC(=O)NCCCN3CCN(c4ccccc4)CC3)c(=O)c21,11.2µM*,0.329µM*,7.6%,-24.4
CCc1cc2c(CN3CCN(C)CC3)cc(=O)oc2cc1O,-14.3%,/,?,-22.7
Cc1cc[n+](CC(=O)c2ccc(NC(=O)c3ccccc3)cc2)c2ccccc12,-12.0%,?,1.65µM*,-97.4*
COc1ccccc1C/C(N)=N/OC(=O)COc1ccc(C)cc1,-9.5%,2.08µM*,1.3%,-5.6
Cc1nn(C)cc1CN1CCCC(C(=O)c2ccc(-c3ccccc3)c(F)c2)C1 (configuration not stated),10µM*,0.0%,14.7µM*,?
CN(C)c1oc(-c2ccccc2Cl)nc1C#N,25.1µM*,/,12.4%,-28.8
CCC(C(=O)Nc1ccccc1OC)n1nc(C)c2sc3ccccc3c2c1=O (configuration not stated),/,/,/,3.4
O=C1c2ccccc2CN2C(=O)c3ccccc3CN12,/,3.7µM*!,-0.6%,-21.3
CCOC(=O)C1=C(Cc2ccc(C)cc2)C(=O)c2ccccc2C1=O,/,2.33µM*,/,43.2
CCC1OC(C(C)C)Cc2[nH][nH]c(=O)c21 (configuration not stated),/,/,/,0.2
CC(=O)Nc1cccc2ncccc12,18.4%,4.15µM*,17.3%,3.7
CC(=O)N1c2ccc(S(=O)(=O)NCC3CCC(C(=O)Nc4cccc(C)c4)CC3)cc2CC1C (configuration not stated),/,/,/,37.6
